Test results published in PubChem BioAssay (Tox21).
Several values for one entry are separate records, joined by “and”; a condition that tells them apart may be missing. Equal values may be shown once. Records with an inconclusive call do not appear. Entries that show only a call come without a potency. Unmarked numbers belong to inactive results. Activity calls are given as the source filed them. Calls come from the whole dose curve; as a rule, active = well fitted curve in the direction sought with a large enough effect in the repeat runs; inconclusive = weak or mixed curves; inactive = no such curve, though single readings can be large; an effect the other way counts as inactive or inconclusive.

Columns and labels:
[1] = target: Cytochrome P450 2C19 (Homo sapiens) (UniProt P33261); experiment: Cytochrome P450 Family 2 Subfamily C Member 19 (CYP2C19) small molecule antagonists: luciferase reporter qHTS assay (AID 1671197); note: nearly all actives have a fitted effect of over 65% in size
Procedure, shortened: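 Relative luminescence units recorded 20 min after the detection reagent stopped a 1 h, 37C CYP2C19 reaction on proluciferin substrate, which was started by NADPH regeneration following 10 min room-temperature compound preincubation; ketoconazole positive control.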

[2] = target: Cytochrome P450 2C9 (Homo sapiens) (UniProt P11712); experiment: Cytochrome P450 Family 2 Subfamily C Member 9 (CYP2C9) small molecule antagonists: luciferase reporter qHTS assay (AID 1671198); note: nearly all actives have a fitted effect of over 50% in size
Procedure, shortened: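 P450-Glo proluciferin substrate with CYP2C9 enzyme; 10 min RT preincubation, then NADPH regeneration 1 h at 37C; luciferin detection reagent 20 min RT, luminescence in relative luminescence units.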

[3] = target: Cytochrome P450 1A2 (Homo sapiens) (UniProt P05177); experiment: Cytochrome P450 Family 1 Subfamily A Member 2 (CYP1A2) small molecule antagonists: luciferase reporter qHTS assay (AID 1671199); note: nearly all actives have a fitted effect of over 50% in size
Procedure, shortened: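 Signal from luciferin formed by CYP1A2 from a proluciferin substrate is read as luminescence, expressed in relative luminescence units. Compounds sit with enzyme 10 min, NADPH-driven reaction runs 1 h, all at room temperature.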

[4] = target: Voltage-gated inwardly rectifying potassium channel KCNH2 (Homo sapiens) (UniProt Q12809); experiment: Human Ether-a-go-go-Related Gene (hERG) channel small molecule antagonists: fluorescence cell-based qHTS assay (AID 1671200); note: nearly all actives have a fitted effect of over 50% in size
Procedure, shortened: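 Read-out: thallium influx as a surrogate for potassium, tracked as fluorescence (480 nm ex/540 nm em) every second for 2 min after Stimulus Buffer addition in dye-loaded hERG-U2OS cells.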

[5] = target: Cytochrome P450 3A4 (Homo sapiens) (UniProt P08684); experiment: Cytochrome P450 Family 3 Subfamily A Member 4 (CYP3A4) small molecule antagonists: luciferase reporter qHTS assay (AID 1671201); note: nearly all actives have a fitted effect of over 50% in size
Procedure, shortened: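 Luminescent readout (RLU) proportional to CYP3A4 activity, from luciferin generated off a proluciferin substrate. Enzyme–substrate mix plus compound 10 min at room temp, NADPH regeneration 1 h, detection reagent 20 min.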
Potency is the fitted concentration of half-maximal effect.

Chain of Voltage-gated inwardly rectifying potassium channel KCNH2 (Homo sapiens) (Q12809 whole entry, looked up): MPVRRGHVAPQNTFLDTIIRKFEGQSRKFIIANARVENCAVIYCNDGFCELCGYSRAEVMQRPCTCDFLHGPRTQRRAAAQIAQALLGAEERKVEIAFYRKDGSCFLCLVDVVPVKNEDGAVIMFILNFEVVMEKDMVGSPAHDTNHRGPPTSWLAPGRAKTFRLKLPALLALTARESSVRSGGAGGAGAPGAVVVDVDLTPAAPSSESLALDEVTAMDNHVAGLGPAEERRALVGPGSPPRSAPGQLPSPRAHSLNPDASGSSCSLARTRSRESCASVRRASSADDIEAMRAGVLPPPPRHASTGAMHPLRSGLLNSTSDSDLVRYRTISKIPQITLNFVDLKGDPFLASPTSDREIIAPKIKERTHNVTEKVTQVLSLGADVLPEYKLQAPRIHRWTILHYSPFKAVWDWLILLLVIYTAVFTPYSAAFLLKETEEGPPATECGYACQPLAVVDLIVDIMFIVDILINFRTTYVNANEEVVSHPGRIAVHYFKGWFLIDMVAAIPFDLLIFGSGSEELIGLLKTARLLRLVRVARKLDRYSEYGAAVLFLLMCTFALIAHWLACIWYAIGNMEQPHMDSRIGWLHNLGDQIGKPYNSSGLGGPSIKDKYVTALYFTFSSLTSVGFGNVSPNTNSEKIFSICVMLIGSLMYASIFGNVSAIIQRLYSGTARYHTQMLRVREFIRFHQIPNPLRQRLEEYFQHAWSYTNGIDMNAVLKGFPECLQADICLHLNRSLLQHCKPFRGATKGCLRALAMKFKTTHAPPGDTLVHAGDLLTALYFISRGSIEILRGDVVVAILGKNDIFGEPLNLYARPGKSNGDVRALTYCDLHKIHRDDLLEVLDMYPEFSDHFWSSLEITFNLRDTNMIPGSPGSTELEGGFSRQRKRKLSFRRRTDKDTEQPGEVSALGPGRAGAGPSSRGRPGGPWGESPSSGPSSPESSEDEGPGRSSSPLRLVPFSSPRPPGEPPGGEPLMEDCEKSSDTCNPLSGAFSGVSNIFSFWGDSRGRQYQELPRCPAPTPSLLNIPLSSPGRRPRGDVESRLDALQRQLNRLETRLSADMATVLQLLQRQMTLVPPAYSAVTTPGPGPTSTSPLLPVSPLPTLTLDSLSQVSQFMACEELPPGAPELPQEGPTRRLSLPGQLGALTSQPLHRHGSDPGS
Chain of Cytochrome P450 2C19 (Homo sapiens) (P33261 whole entry, looked up): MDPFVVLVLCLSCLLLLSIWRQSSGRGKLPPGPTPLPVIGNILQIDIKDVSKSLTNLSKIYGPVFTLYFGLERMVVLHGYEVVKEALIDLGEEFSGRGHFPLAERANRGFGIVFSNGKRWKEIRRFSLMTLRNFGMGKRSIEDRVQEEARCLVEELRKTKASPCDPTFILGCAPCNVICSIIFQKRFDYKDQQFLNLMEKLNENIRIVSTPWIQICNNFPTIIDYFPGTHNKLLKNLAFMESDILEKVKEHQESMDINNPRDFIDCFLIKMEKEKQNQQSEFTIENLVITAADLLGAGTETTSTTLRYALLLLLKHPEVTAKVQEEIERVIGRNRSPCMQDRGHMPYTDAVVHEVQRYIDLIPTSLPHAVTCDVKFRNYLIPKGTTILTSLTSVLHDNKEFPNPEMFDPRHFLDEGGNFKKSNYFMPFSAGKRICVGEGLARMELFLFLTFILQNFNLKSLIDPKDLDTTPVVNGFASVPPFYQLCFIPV
Chain of Cytochrome P450 2C9 (Homo sapiens) (P11712 whole entry, looked up): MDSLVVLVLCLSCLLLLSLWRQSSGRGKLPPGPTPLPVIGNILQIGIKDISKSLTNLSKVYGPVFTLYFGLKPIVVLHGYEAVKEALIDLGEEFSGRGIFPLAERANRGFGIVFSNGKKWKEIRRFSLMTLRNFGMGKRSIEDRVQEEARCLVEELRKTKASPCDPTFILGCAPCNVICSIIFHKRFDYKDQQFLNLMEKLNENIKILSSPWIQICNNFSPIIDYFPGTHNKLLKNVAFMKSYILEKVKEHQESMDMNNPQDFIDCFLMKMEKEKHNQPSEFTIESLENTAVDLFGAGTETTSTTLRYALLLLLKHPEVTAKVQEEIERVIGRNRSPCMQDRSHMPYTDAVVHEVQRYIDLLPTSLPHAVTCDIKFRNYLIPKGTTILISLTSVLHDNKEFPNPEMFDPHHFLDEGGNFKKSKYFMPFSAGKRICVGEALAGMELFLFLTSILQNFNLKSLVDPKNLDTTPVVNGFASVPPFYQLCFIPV
Chain of Cytochrome P450 1A2 (Homo sapiens) (P05177 whole entry, looked up): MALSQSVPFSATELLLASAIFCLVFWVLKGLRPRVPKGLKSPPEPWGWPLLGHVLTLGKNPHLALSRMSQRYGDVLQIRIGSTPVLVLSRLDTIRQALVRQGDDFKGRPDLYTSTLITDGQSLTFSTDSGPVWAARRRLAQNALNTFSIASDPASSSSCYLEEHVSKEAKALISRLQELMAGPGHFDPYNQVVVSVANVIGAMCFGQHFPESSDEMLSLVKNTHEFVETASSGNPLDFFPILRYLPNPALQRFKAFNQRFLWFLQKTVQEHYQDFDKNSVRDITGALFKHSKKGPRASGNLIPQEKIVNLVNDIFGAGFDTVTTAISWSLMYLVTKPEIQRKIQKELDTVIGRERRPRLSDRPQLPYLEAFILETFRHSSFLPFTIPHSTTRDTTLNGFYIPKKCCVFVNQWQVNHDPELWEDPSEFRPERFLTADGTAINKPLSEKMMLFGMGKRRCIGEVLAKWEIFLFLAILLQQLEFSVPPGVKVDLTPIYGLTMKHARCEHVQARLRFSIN
Chain of Cytochrome P450 3A4 (Homo sapiens) (P08684 whole entry, looked up): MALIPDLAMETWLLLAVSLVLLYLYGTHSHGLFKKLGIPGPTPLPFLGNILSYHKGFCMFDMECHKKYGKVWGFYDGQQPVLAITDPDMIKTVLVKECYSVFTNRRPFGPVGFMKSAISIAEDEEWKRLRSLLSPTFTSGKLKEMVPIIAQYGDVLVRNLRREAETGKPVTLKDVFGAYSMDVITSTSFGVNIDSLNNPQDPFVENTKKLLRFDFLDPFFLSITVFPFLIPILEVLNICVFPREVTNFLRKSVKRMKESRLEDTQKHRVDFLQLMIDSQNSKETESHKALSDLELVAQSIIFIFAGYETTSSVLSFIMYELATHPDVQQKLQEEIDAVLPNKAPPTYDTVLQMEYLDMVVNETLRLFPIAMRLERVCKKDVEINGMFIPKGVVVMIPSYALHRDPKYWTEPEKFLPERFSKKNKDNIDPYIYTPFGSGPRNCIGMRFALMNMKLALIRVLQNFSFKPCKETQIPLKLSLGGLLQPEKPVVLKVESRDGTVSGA

| SMILES | Potency [1] | Potency [2] | Potency [3] | Potency [4] | Potency [5] |
| --- | --- | --- | --- | --- | --- |
| CSCC[C@H](NC(=O)[C@H](Cc1c[nH]c2ccccc12)NC(=O)CCNC(=O)OC(C)(C)C)C(=O)N[C@@H](CC(=O)O)C(=O)N[C@@H](Cc1ccccc1)C(N)=O | inactive | inactive | inactive | inactive |  |
| O=C(C(=O)c1ccco1)c1ccco1 | 80.4 µM (active) | inactive | 35.9 µM (active) | inactive |  |
| CCOC(=O)Oc1ccc(CCNC(=O)[C@H](CCSC)NC(C)=O)cc1OC(=O)OCC | inactive | 17.4 µM (active) | inactive | inactive |  |
| Cc1ccc(N(CC2=NCCN2)c2cccc(O)c2)cc1 | 17.4 µM (active) | inactive | inactive |  |  |
| CO[C@@H]1[C@@H](OC)[C@H](C)[C@@](O)(CC(=O)O)O[C@H]1[C@H](C)[C@H]1O[C@@]2(CC[C@@](C)([C@H]3CC[C@@](C)([C@@H]4O[C@@H]([C@H]5O[C@](C)(O)[C@H](C)C[C@@H]5C)C[C@@H]4OC4C[C@H](OC)[C@@H](OC)[C@H](C)O4)O3)O2)C[C@H](O)[C@H]1C (stereo partly drawn) | inactive | inactive | inactive | inactive |  |
| O=c1[nH]c2cc(C(F)(F)F)c(N3CCOCC3)cc2n(CP(=O)(O)O)c1=O | inactive | inactive | inactive | inactive | inactive |
| COc1ccc2nc(S(=O)Cc3ncc(C)c(OC)c3C)[nH]c2c1 (stereo not drawn) | 5.57 µM (active) and 11 µM (active) | 31.3 µM (active) and 13.8 µM (active) | 8.83 µM (active) and 15.5 µM (active) | inactive |  |
| CC(=O)C(C)=O | inactive | inactive | inactive | inactive | inactive |
| CCN(CC)c1ccc(C(=C2C=CC(=[N+](CC)CC)C=C2)c2ccc(S(=O)(=O)O)cc2S(=O)(=O)[O-])cc1 | 17.8 µM (active) | 14.2 µM (active) | 10 µM (active) | inactive | 8.94 µM (active) |
| CC(C)(C(=O)c1cccnc1)c1cccnc1 | inactive | inactive | inactive | inactive | 0.389 µM (active) |
| Cc1cccc2sc(N)nc12 | 22.7 µM (active) | inactive | 18.1 µM (active) | inactive | inactive |
| CC(C)CC(O)CC(C)C | inactive | inactive | inactive | inactive | inactive |
| C1CCCCC1 | inactive | inactive | inactive | inactive | inactive |
| O=C(CCS)OCC(COC(=O)CCS)(COC(=O)CCS)COC(=O)CCS | 15.9 µM (active) | 15.9 µM (active) | inactive | 38.9 µM (active) | 5.64 µM (active) |
| CCCCCCCC(=O)OCCCCCC | inactive | inactive | inactive | inactive | inactive |
| CCC(C)(C)C(=O)O | inactive | inactive | inactive | inactive | inactive |
| O[C@@H](CNC[C@H](O)[C@H]1CCc2cc(F)ccc2O1)[C@@H]1CCc2cc(F)ccc2O1 | inactive | inactive | inactive | 2.68 µM (active) | inactive |
| O=[N+]([O-])c1ccc2ncccc2c1 | 40 µM (active) | inactive | 1.59 µM (active) | inactive | inactive |
| CC(C)C(=O)OCCOc1ccccc1 | 39.9 µM (active) | 39.9 µM (active) | 31.7 µM (active) | inactive | inactive |
| CCCOC(=O)c1c(Cl)c(Cl)c(Cl)c(Cl)c1C(=O)OCCC | 7.1 µM (active) | 17.8 µM (active) | 2.24 µM (active) | inactive | inactive |
| Nc1ccn([C@H]2CS[C@@H](CO)O2)c(=O)n1 | inactive | inactive | inactive | inactive | inactive |
| CC(=O)OCC(C)C | inactive | inactive | inactive | inactive | inactive |
| COc1ccc(-n2nc(C(F)F)cc2-c2ccc(S(C)=O)cc2)cc1 (stereo not drawn) | 2 µM (active) | 31.7 µM (active) | 31.7 µM (active) | inactive | 31.7 µM (active) |
| Cc1c(C2(c3cc(Br)c(O)c(Br)c3C)OS(=O)(=O)c3ccccc32)cc(Br)c(O)c1Br | 15.4 µM (active) | 10.9 µM (active) | 13.7 µM (active) | inactive | 27.4 µM (active) |
| O=C(NS(=O)(=O)/C=C/c1ccccc1)c1ccc(F)cc1Cl | inactive | 10 µM (active) | inactive | inactive | inactive |
| O=C(O)c1cccc(C[C@@H]2COc3ccc(OCc4nc5cc(F)ccc5s4)cc3[C@@H]2O)c1 | inactive | 40 µM (active) | 31.8 µM (active) | inactive | inactive |
| CC[C@H]1OC(=O)[C@H](C)[C@@H](O[C@H]2C[C@@](C)(OC)[C@@H](O)[C@H](C)O2)[C@H](C)[C@@H](O[C@@H]2O[C@H](C)C[C@H](N(C)C)[C@H]2O)[C@](C)(O)C[C@@H](C)/C(=N\OCOCCOC)[C@H](C)[C@@H](O)[C@]1(C)O | inactive | inactive | inactive | inactive | 3.33 µM (active) |
| O=C1OC(=O)c2c(Br)c(Br)c(Br)c(Br)c21 | inactive | inactive | inactive | inactive | inactive |
